Results published in PubChem BioAssay AID652039 (The Scripps Research Institute Molecular Screening Center, 2013).
Among all 370,000 compounds or so, about 3,300 (0.89%) were called active. Shown is part of a subset that was picked to be rich in actives. Values without a mark were called inactive.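 Rule for the calls: active = activation above the mean of all tested compounds plus 3 SD, computed per campaign excluding outliers beyond control limits (cut at about 13% in these data); inactive = the rest.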

target: Kallikrein-7 (Homo sapiens) (UniProt P49862); assay: proKLK7 zymogen activators, primary screen, biochemical, fluorescence intensity (AID 652039); details: purified proKLK7, EDANS-DABCYL substrate fluorescence; at 7 µM; stronger effect = higher value; 100% is mature enzyme control, 0% vehicle
Sequence (P49862 whole entry, looked up): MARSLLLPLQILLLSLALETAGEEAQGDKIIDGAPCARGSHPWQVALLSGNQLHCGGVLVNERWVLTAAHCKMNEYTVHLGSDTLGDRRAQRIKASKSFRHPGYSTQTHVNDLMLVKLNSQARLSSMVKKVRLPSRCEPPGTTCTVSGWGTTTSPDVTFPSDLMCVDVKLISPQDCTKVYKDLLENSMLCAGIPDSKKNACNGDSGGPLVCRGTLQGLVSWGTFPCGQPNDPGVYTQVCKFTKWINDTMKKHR

SMILES	activation
CN(c1ccc2nc3ccccc3c(=O)n2n1)C1CCCCC1	0.7%
COc1ccc(CN(CCN2CCOCC2)C(=O)c2ccc(C)cc2)cc1OC	0.42%
CCc1c(C)c2ccc(OC3CCCCC3=O)cc2oc1=O (stereo not drawn)	1.85%
CCOC(=O)c1[nH]c2ccc(OC)cc2c1NC(=O)CCN1CCN(Cc2ccccc2)CC1	13.4% (active)
COc1ccc(S(=O)(=O)N/N=C\c2ccc(OC)c(COc3ccc(C)cc3[N+](=O)[O-])c2)cc1	0.18%
CCN1CCCC1CNC(=O)c1ccc2c(c1)NC(=O)/C(=C\c1ccccc1F)S2 (stereo not drawn)	0.44%
Cc1ccccc1C(=O)O	-0.39%
CN(CC1CCCO1)S(=O)(=O)c1ccc(C(=O)Nc2ccc(F)cc2)cc1 (stereo not drawn)	-0.36%
CC(C)CNc1cccc2c1S(=O)(=O)N(Cc1cn(Cc3ccc(Cl)cc3)nn1)Cc1ccccc1O2	-9.81%
O=C(Oc1c(-c2ccco2)oc2ccccc2c1=O)c1cccnc1	18.9% (active)
Cc1cc(C)c(C#N)c(SCC(=O)NN2CC(=O)N(c3ccccc3F)CC2=O)n1	68.7% (active)
O=C(OC12CCCN(C1)/C(=C/c1ccccc1)C2)c1ccco1 (stereo not drawn)	0.07%
COc1ccc(-c2cc3n(n2)CCc2nc4ccccc4n2-3)cc1	0.02%
CCOC(=O)[C@]12CCCC=C1N(Cc1ccc(OC)cc1)C(=O)[C@@H]2CC(=O)N1CCOCC1	-0.23%
COc1cccc(-c2coc3cc4oc(=O)c(CC(=O)O)c(C)c4cc23)c1	0.62%
CN(C(=O)CCn1c(=S)oc2ccccc21)C1CCCCC1	-0.28%
Cc1cc(C(=O)NN=C/C=C/c2ccco2)n[nH]1	0.51%
CCC(NC(=O)C1C2C=CC3(CN(Cc4ccccc4)C(=O)C13)O2)c1ccccc1 (stereo not drawn)	-0.29%
COc1ccccc1NC(=O)C(C)OC(=O)c1ccc(-n2cnnn2)cc1 (stereo not drawn)	-0.16%
CC(=O)NN1C(=O)c2ccccc2NC1c1ccccc1 (stereo not drawn)	15.6% (active)
C=CCn1c(N)c(S(=O)(=O)c2cccs2)c2nc3ccccc3nc21	26.2% (active)

SMILES	activation
CC1(C)CN(c2ccc(-c3ccnc4ncnn34)cc2)C1=O	29.6% (active)
C=CCN1C(=O)[C@@H](CC(=O)NCCCOCCCC)[C@]2(C(=O)OCC)CCCCC/C=C/12	0.01%
CC(C)c1ccc(C2C(C#N)=C(N)Oc3c2oc(CO)cc3=O)cc1 (stereo not drawn)	0.31%
Nc1nonc1-n1nnc(C(=O)N/N=C/c2cc(Br)ccc2O)c1CSC1=NCCS1	-0.67%
CCOC(=O)[C@]12CCCCC/C=C\1N(Cc1ccc(OC)cc1)C(=O)[C@H]2CC(=O)NCc1ccc(C)o1	0.76%
CCN(C(=O)[C@@H](C1CC1)[C@@H](O)c1ccc2ccccc2c1)c1ccccc1	0.13%
CN(C)C(=O)c1nc2ccc(Cl)cn2c1CN1CCN(c2ncccn2)CC1	-1.33%
Cc1cc2cc3n(c2nn1)N=C(Cl)CC3	24.3% (active)
CCOC(=O)[C@]12CCCC3=C1N(CCC3)C(=O)[C@@H](CC(=O)NCc1cccs1)C2	-0.54%
CC(=O)N1CCc2cc(S(=O)(=O)NCCC(=O)N3CCCC3)ccc21	0.03%
CCCn1c(=NC(C)=O)c(C(=O)OCC)cc2c(=O)n3ccccc3nc21	24.2% (active)
CC(CCN1CCC(C(O)(c2ccccc2)c2ccccc2)CC1)Oc1ccc([N+](=O)[O-])cc1Cl (stereo not drawn)	-0.54%
C=C(C)C#CC(Cc1ccccc1)NCC1CC1 (stereo not drawn)	0.49%
Nn1c(SCC(=O)Nc2ccc(S(N)(=O)=O)cc2)nnc1-c1n[nH]c2c1CCC2	-0.51%
O=C(COc1cc(Cl)c(Cl)cc1Cl)NC(=O)NC1CCCC1	-0.16%
Cc1c(NC(=O)C(C)OC(=O)c2ccccc2O)c(=O)n(-c2ccccc2)n1C (stereo not drawn)	1.12%
COCC(=O)N[C@@H]1C[C@@H]2O[C@@H](CO)CC[C@@H]2O[C@@H]1CCc1ccc(-c2ccccc2)cc1	-0.04%
CC(NCc1ccco1)C(=O)N1CCCCC1 (stereo not drawn)	0.56%
Cc1c(C(C)c2ccccc2O)[nH]c2ccccc12 (stereo not drawn)	0.01%
COc1cccc(CNC(=O)CNS(=O)(=O)c2ccc3nc(C)sc3c2)c1OC	0.09%
CCS(=O)(=O)Nc1cc(C(=O)OC)ccc1C(=O)OC	21.6% (active)

SMILES	activation
C=CCN1[C@@H](Cc2ccccc2)COc2cccc(N3CCSCC3)c2S1(=O)=O	0.85%
CC(=O)N1CCN(S(=O)(=O)c2cccc(C(=O)NC3CCC(C)CC3)c2)CC1 (stereo not drawn)	-0.34%
COc1cc(NC(=O)c2ccccc2NS(=O)(=O)c2ccc(Cl)s2)cc(OC)c1	0.45%
Nn1c(SCC(=O)N2c3ccccc3Sc3ccccc32)nnc1-c1n[nH]c2c1CCC2	0.49%
CCN1CCN(C(=O)Cn2nc(C)n3c(cc4c(OC)cccc43)c2=O)CC1	21% (active)
CCC(=O)OCCCN1C(=O)CCC12CCC(c1ccccc1)CC2 (stereo not drawn)	-0.27%
CCC1=C(C(=O)OC)C(c2cc(OC)ccc2OC)C(C#N)=C(N)O1 (stereo not drawn)	15.6% (active)
Cn1cccc1C(=O)NC(=O)COC(=O)Cc1coc2ccc3ccccc3c12	-3.37%
O=c1[nH]c(CN2CCOCC2)nc2scc(-c3ccccc3)c12	-0.59%
COc1ccc(-c2cc(=O)oc3cc(OCC(=O)N(C)C4CCS(=O)(=O)C4)ccc23)cc1 (stereo not drawn)	-0.13%
COc1ccc(CNC(=O)COC(=O)C2=Cc3ccccc3OC2)cc1	31.2% (active)
COc1ccc(-c2onc(C)c2-c2ccc3c(c2)OCCO3)c(O)c1	-0.06%
C=CCN1C(=O)[C@H](CC(=O)NCCCN2CCCC2=O)[C@@]2(C(=O)OCC)CCCC=C12	-0.44%
O=C(NCc1ccc(Cl)cc1)C1CCCN(c2nc3ccccc3o2)C1 (stereo not drawn)	0.03%
CC(C)N1C(=O)c2ccccc2NC(=O)C1C(=O)NCc1cccs1 (stereo not drawn)	0%
O=C1OCCN1C(=O)[C@H]1[C@H](c2ccc(Cl)cc2)C(c2cccc(Cl)c2)=NN1c1ccc(Br)cc1	-322%
Cc1coc2c1c(C)cc1oc(=O)c(CC(=O)NCC(=O)N[C@H](C(=O)O)C(C)C)c(C)c12	21.3% (active)
Cc1nc2ccccc2nc1CC(O)(c1ccccc1)c1ccccc1	-0.46%
COc1ccc(CN2C(=O)N3Cc4cc(OC)ccc4C3CS2(=O)=O)cc1 (stereo not drawn)	0.22%
O=C(CSc1nc2ccccc2n1Cc1ccccc1Cl)N/N=C\c1c[nH]c2ccccc12	0.56%
COc1cccc(Cn2cc(COC(=O)Nc3ccc(F)cc3)nn2)c1	-0.1%

SMILES	activation
COc1cc(C(=O)NC(=S)NCc2ccco2)cc(OC)c1OC	0.52%
COC(=O)[C@]12C[C@H](CC(=O)N3CCN(C(=O)C4CC4)CC3)C(=O)N(Cc3ccc4c(c3)OCO4)C1=C[C@H](C(C)(C)C)O[C@@H]2C	0.05%
COC(=O)c1cc(N2CCNCC2)nc2ccccc12	78.9% (active)
COc1ccccc1-n1c(C)nc2cc(C(=O)NCc3ccc4c(c3)OCO4)ccc21	0.53%
COc1ccc(C2CC(c3cccs3)Nc3nnnn32)cc1 (stereo not drawn)	0.65%
O=C(Nc1nc2ccc(Cl)cc2s1)c1cc(-c2ccc(Cl)cc2)nc2ccccc12	0.7%
COP(=O)(O)CNC(=O)OCc1ccccc1	-0.07%
CCCCN(CC)CCNC(=O)CCNC(=O)Cn1ccc2ccccc2c1=O	-0.2%
CCN(CC)CCCNC(=O)c1cc2c(=O)[nH]c3ccc(C)cc3c2s1	23.3% (active)
CC(=O)N1CCN(Cc2cc(=O)oc3cc(C)ccc23)CC1	0.22%
COc1ccc(OCC(=O)N2CCN(C(=O)c3cccs3)CC2)cc1	0.07%
COC(=O)[C@]12C[C@H](CC(=O)N3CCN(C(=O)C4CC4)CC3)C(=O)N(CCC3=CCCCC3)C1=C[C@H](C(C)C)O[C@@H]2C1CC1	0.25%
COc1ccc(S(=O)(=O)N2CCN(C(=O)N(C)C)C2C)cc1 (stereo not drawn)	0.63%
Cc1nc(N2CCOCC2)nc2c1CCCC2	0.32%
O=S(=O)(c1ccccc1)N1CCC(c2nc3ccccc3o2)CC1	-0.13%
COc1cc(NC(=O)C2CCCN(S(=O)(=O)c3ccc(C(C)(C)C)cc3)C2)cc(OC)c1 (stereo not drawn)	0.22%
COc1ccc(CCNC(=O)C(=O)Nc2ccc3nc4n(c(=O)c3c2)CCCCC4)cc1OC	0.82%
CC(C)c1ccc(C(=O)OC2CCOC2=O)cc1 (stereo not drawn)	-0.06%
CC(=O)Nc1ccc(-c2cn3cccnc3n2)cc1	64.7% (active)
N#Cc1ccccc1OC[C@@H](O)CN1CCC(C(O)(c2ccccc2)c2ccccc2)CC1	0.62%
